PLK1 PBD block = qHTS for Inhibitors of PLK1-PDB (polo-like kinase 1 - polo-box domain): Primary Screen. 2.8% of 360,000 active. Plk1 PBD binding of FITC phosphopeptide, fluorescence polarization. Potency, µM, hits mostly inhibitors; note: series mostly up to about 57 µM; nearly all actives have a fitted effect of over 65% in size
mIDH1 inhibitor = qHTS for Inhibitors of mutant isocitrate dehydrogenase 1 (IDH1): qHTS; AID 602179, 2012; Isocitrate dehydrogenase [NADP] cytoplasmic (Homo sapiens), O75874; Potency, µM (top dose mostly 76.6 µM), hits mostly inhibitors; IDH1-R132H enzyme, NADPH consumption, diaphorase/resazurin fluorescence; 0.093% of 390,000 active; note: nearly all actives have a fitted effect of over 65% in size
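IDH1-R132H (0.5 ug/mL dispensed) in pH 7.5 Tris buffer was preincubated 30 min with compound, then given a substrate mix of 0.016 mM NADPH and 2 mM alpha-KG for 80 min at room temperature; remaining NADPH was read by diaphorase/resazurin fluorescence.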
Sfp inh = qHTS Assay for Inhibitors of Bacillus subtilis Sfp phosphopantetheinyl transferase (PPTase); 3.5% of 310,000 active; Potency, µM, hits mostly inhibitors; Biochemical Sfp PPTase activity, qHTS;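 note: the enzyme is Sfp with the accession as filed and its product quenches rhodamine fluorescence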
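Buffer: 50 mM Hepes-Na pH 7.6, 10 mM MgCl2, 0.01% Nonidet P-40, 0.01% BSA. Enzyme 15 nM, pre-exposed to compound 15 min; substrates then added and fluorescence change tracked over 30 min.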
rTrxR1 inhibitor = qHTS Assay for Inhibitors of Mammalian Selenoprotein Thioredoxin Reductase 1 (TrxR1): qHTS | recombinant rTrxR1, NADPH fluorescence consumption, selenite substrate | Potency, µM (highest dose often 114 µM), hits mostly inhibitors | 1% of 390,000 active; note: nearly all actives have a fitted effect of over 65% in size
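Rat TrxR1 (90 nM in the dispensed reagent) was pre-reduced with 400 uM NADPH for 5 min at room temperature, then incubated with compound for 15 min. After 400 uM selenite was added, NADPH fluorescence (Ex 340/Em 450 nm) was followed for 8 min.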
VDR inhibitor = Inhibitors of the vitamin D receptor (VDR): qHTS. Vitamin D3 receptor (Homo sapiens), P11473. VDR-SRC2-3 peptide fluorescence polarization, 2 h. Potency, µM, actives largely listed as inhibitors. 0.93% of 400,000 active. AID 504847, 2011
Target sequence (P11473 whole entry, looked up): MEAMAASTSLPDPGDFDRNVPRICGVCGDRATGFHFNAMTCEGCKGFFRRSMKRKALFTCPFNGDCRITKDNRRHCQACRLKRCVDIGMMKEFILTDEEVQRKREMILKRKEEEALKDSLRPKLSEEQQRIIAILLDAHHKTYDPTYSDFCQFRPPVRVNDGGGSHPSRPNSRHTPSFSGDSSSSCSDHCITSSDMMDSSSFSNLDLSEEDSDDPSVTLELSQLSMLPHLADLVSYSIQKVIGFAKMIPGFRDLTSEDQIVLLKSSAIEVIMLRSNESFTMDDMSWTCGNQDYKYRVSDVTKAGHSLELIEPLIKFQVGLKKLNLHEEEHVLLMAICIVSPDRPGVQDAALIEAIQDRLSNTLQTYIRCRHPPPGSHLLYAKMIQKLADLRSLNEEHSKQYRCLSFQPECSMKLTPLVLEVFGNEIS
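Inhibition of the VDR/SRC2-3 peptide interaction is quantified by fluorescence polarization. Compounds (23 nl, pintool) incubate with the reagents for 2 hours at ambient room temperature.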
TrxR1 substrate = qHTS Assay for Substrates of Mammalian Selenoprotein Thioredoxin Reductase 1 (TrxR1): qHTS; 0.01% of 390,000 active; Potency, µM (top dose mostly 114 µM); purified TrxR1 substrate turnover, NADPH consumption readout; Thioredoxin reductase 1, cytoplasmic (Rattus norvegicus), O89049; AID 588456, 2011; note: nearly all actives have a fitted effect of over 50% in size
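Rat TrxR1, dispensed at 90 nM, was prereduced with 400 uM NADPH (final) for 5 min at ~22 deg C, then incubated with compound 15 min before 400 uM selenite. A first-read NADPH fluorescence drop versus no-compound background flagged substrates.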
A number is an active result; i = inactive; ? = inconclusive; nt = not tested or not shown; ! = a repeat was not active; [ ] = remark or other dose. The list is not random: actives were taken first. Their share in the collection is about 5.2%. Calls come from the whole dose curve; as a rule, active = well fitted curve in the direction sought with a large enough effect; inconclusive = small, poorly fitted or top-dose-only effect, or another doubt; inactive = no such curve, though single readings can be large; an effect the other way counts as inactive or inconclusive.

SMILES	PLK1 PBD block	mIDH1 inhibitor	Sfp inh	rTrxR1 inhibitor	VDR inhibitor	TrxR1 substrate
COc1ccc(S(=O)(=O)N2N=C(c3cccc(NS(C)(=O)=O)c3)CC2c2ccco2)cc1 (stereo not drawn)	i	i	i	i	i	i
CN1C(=O)N(C)c2ccc(Br)c3cccc1c23	30µM	i	i	i	?	i
CCCC1(c2ccccc2)NC(=O)N(C/C=C/Cl)C1=O (stereo not drawn)	27µM	i	i	i	?	i
Cn1c(N)c(C(=O)/C=C/c2ccccc2)c(=O)[nH]c1=O	i	i	50.1µM	i	i	i
Cc1cccc(-c2cnc(C(O)Cc3ccccc3)[nH]2)c1 (stereo not drawn)	i	nt	nt	nt	nt	nt
CN(C)S(=O)(=O)c1ccc(Cl)c(NC(=O)CN2CCCCCC2)c1	i	i	i	i	i	i
O=C(Nc1ccc(Cl)cc1)Nc1csc([N+](=O)[O-])c1	i	i	i	?	i	i
CCOC(=O)C(Cc1ccccc1)NC(=O)CCc1c(C)nc2ncnn2c1C (stereo not drawn)	i	i	i	i	i	i
COc1ccc(C2C3=C(CCCC3=O)N(CC(=O)O)C3=C2C(=O)CCC3)cc1Cl	i	i	i	i	i	i
CC1(C(=O)NS(=O)(=O)c2ccc(F)cc2F)CCN1C(=O)Cc1cccc2ccccc12 (stereo not drawn)	i	nt	nt	nt	nt	nt
O=C(c1cccs1)n1nc(-c2ccccc2)nc1NCc1ccco1	27µM	i	i	i	i	i
COc1ccc2c(c1)c1ncn(Cc3ccco3)c(=O)c1n2C	i	i	18µM	i	i	i
CC(C)Oc1ccc(CNC(=O)C2CCN(Cc3cc4ccccc4n3Cc3ccccc3)CC2)cc1	nt	i	nt	i	i	i
CN1/C(=C\C(=O)COC(=O)CNC(=O)c2ccc3ccccc3c2)C(C)(C)c2ccccc21	18.9µM	i	i	i	i	i
O=c1cnnc(N/N=C/c2ccccn2)[nH]1	21µM	i	i	i	?	i
CN(C)c1ccc(/C=C/C=C2/SC(=S)N(c3ccccc3)C2=O)cc1	i	i	i	i	i	i
CC(C)=CCCC1(C)C=Cc2c(O)c3c(c(CC=C(C)C)c2O1)OC12C(=CCCC1C(C)(C)O[C@@]2(C/C=C(\C)C(=O)O)C(=O)O)C3=O (stereo partly drawn)	nt	nt	i	nt	45µM	nt
CCS(=O)(=O)N1N=C(c2ccc(NS(C)(=O)=O)cc2)CC1c1ccccc1 (stereo not drawn)	i	i	i	?	i	i
CC(=O)c1ccc(OCC(=O)N(C)CC(=O)Nc2ccc(N3CCOCC3)cc2)cc1	i	i	nt	i	i	i
CC(C)(C)N1C(=O)[C@H]2[C@@H]3[C@H](O)[C@H](O)CC(=O)[C@H]3CC[C@H]2C1=O	nt	nt	i	nt	nt	nt
CCOC(=O)C1CCN(S(=O)(=O)c2cn(C)c(C)n2)CC1	i	i	i	i	i	i
CNc1sc(C(=O)c2cccs2)c(N)c1-c1nc2ccccc2s1	i	i	12.6µM	i	i	i
O=C(NCc1cccc(F)c1)c1[nH]c(C(F)(F)F)nc1-c1ccccc1	i	nt	nt	nt	nt	nt
CCN(C[C@H]1N[C@@](Cc2ccccc2)(C(=O)OC)[C@H]2C(=O)N(Cc3ccccc3)C(=O)[C@@H]12)C(=O)NC(C)C	i	i	nt	i	i	i
O=C1/C(=C/c2ccccc2O)SC(=S)N1Cc1cccnc1	?	i	50µM	i	?	i
SMILES	PLK1 PBD block	mIDH1 inhibitor	Sfp inh	rTrxR1 inhibitor	VDR inhibitor	TrxR1 substrate
COc1ccccc1NC(=O)Cn1nc2c3cc(F)ccc3n(Cc3cccc(C)c3)cc-2c1=O	nt	i	nt	i	i	i
O=C(CCNS(=O)(=O)c1ccc(Br)cc1)NC1CCCCC1	i	i	i	i	i	i
COc1cc(/C=C2\NC(=S)N(C)C2=O)ccc1OCc1ccccc1F	i	i	i	i	i	i
C=CCN=c1scc(-c2ccco2)n1/N=C/c1ccc(O)c(O)c1O	7.52µM	i	7.08µM	?	i	i
CC1CC=CC2C1C(=O)N(Cc1ccccc1)C2c1ccc(F)c(-c2ccc(N(C)C)cc2)c1 (stereo not drawn)	nt	nt	i	i	i	i
O=C(/C=C/c1ccco1)N(c1ccccn1)c1ccccn1	?	i	40µM	i	i	i
Cc1cccc(OCCSc2nc(N)cc(N)n2)c1	3.77µM	i	44.7µM	39.8µM	?	i
CCN1C(=O)/C(=C/c2ccc(OCc3ccc(C(=O)O)cc3)c(Cl)c2)NC1=S	?	i	i	i	?	i
O=C(NCc1ccc(F)cc1)c1c2c(nc3ccccc13)CCC2	23.8µM	i	i	i	i	i
COc1ccc(C(=O)N/C(=C\c2cc(OC)c(OC)cc2[N+](=O)[O-])C(=O)NCCO)cc1	i	i	70.8µM	i	i	i
CN(C)S(=O)(=O)c1cccc(NC(=S)Nc2ccc3cn[nH]c3c2)c1	21µM	i	i	i	i	i
Cc1ccc(C(=O)NCc2ccc(N(C)C)cc2)cc1NC(=O)c1nsc2ccccc12	nt	i	nt	i	i	i
O=C(Nc1ccc(C(=O)O)cc1)/C(=C\c1ccco1)NC(=O)c1ccco1	i	i	i	?	?	i
Cc1n[nH]c(=S)n(/N=C/c2cccc([N+](=O)[O-])c2)c1=O	i	i	i	i	i	i
COC(=O)/C=C/c1ccc2c(c1)S(=O)(=O)N(C1CCCC1)[C@H]2CC(=O)OC	nt	nt	nt	i	nt	i
